From PubChem BioAssay AID1159580 (chemical genetic matrix, 2015)
Several values for one entry are separate records, joined by “and”; a condition that tells them apart may be missing. Identical values can stand only once. In all, about 5,500 compounds went through this assay and about 2,000 (36%) were called active. Not shown: some 18% with an inconclusive outcome. Cut-off read from the data, not from the text of the source: active = normalized growth mostly below about 0.91 (no sharp cut-off); inconclusive = no clear call, values can overlap the other calls; inactive = mostly above about 0.92. The list shows a part of the results.

Experiment: chemical genetic growth profiling, strain panel (AID 1159580);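 note: tested at 20 µM; growth read once vehicle control cultures reached saturation at 30 °C; 1 = growth at the plate median or of vehicle wells; lower values mean less growth of the strain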
Details: growth OD

Measured: normalized growth

COc1ccc(Cc2nccc3cc(OC)c(OC)cc23)cc1OC
inactive: S. cerevisiae deletion strains, locus YJR066W, strain TOR1, stronger effect = lower value 0.975 | S. cerevisiae deletion strains, locus YJR075W, strain HOC1, stronger effect = lower value 0.995 | S. cerevisiae deletion strains, locus YKL009W, strain mrt4, stronger effect = lower value 0.984 | S. cerevisiae deletion strains, locus YKL068W, stronger effect = lower value 0.999 | S. cerevisiae deletion strains, locus YKL085W, strain MDH1 (second series), stronger effect = lower value 0.991 | S. cerevisiae deletion strains, locus YKL085W, strain MDH1, stronger effect = lower value 0.991 | S. cerevisiae deletion strains, locus YKL160W, strain elf1, stronger effect = lower value 1.02 | S. cerevisiae deletion strains, locus YKL190W, strain CNB1, stronger effect = lower value 1.01 | S. cerevisiae deletion strains, locus YKR001C, strain vps1, stronger effect = lower value 0.961 | S. cerevisiae deletion strains, locus YKR026C, strain gcn3, stronger effect = lower value 1 | S. cerevisiae deletion strains, locus YKR091W, strain srl3, stronger effect = lower value 0.998 | S. cerevisiae deletion strains, locus YLL001W, strain dnm1, stronger effect = lower value 1.01 | S. cerevisiae deletion strains, locus YLL026W, stronger effect = lower value 1 | S. cerevisiae deletion strains, locus YLL041C, strain sdh2, stronger effect = lower value 1 | S. cerevisiae deletion strains, locus YLR027C, strain aat2, stronger effect = lower value 0.994 | S. cerevisiae deletion strains, locus YLR039C, strain RIC1, stronger effect = lower value 1 | S. cerevisiae deletion strains, locus YLR058C, strain SHM2, stronger effect = lower value 1.02 | S. cerevisiae deletion strains, locus YLR102C, strain apc9, stronger effect = lower value 0.988 | S. cerevisiae deletion strains, locus YLR113W, strain HOG1, stronger effect = lower value 0.975 | S. cerevisiae deletion strains, locus YLR221C, strain rsa3, stronger effect = lower value 1.01 | S. cerevisiae deletion strains, locus YLR258W, strain gsy2, stronger effect = lower value 1 | S. cerevisiae deletion strains, locus YLR262C, strain YPT6 (second series), stronger effect = lower value 1.01 | S. cerevisiae deletion strains, locus YLR262C, strain YPT6, stronger effect = lower value 1.01 | S. cerevisiae deletion strains, locus YLR268W, strain sec22, stronger effect = lower value 0.967 | S. cerevisiae deletion strains, locus YLR320W, strain mms22, stronger effect = lower value 1.01 | S. cerevisiae deletion strains, locus YLR330W, strain CHS5, stronger effect = lower value 1.01 | S. cerevisiae deletion strains, locus YLR342W, strain FKS1 (second series), stronger effect = lower value 0.996 | S. cerevisiae deletion strains, locus YLR342W, strain FKS1, stronger effect = lower value 1.01 | S. cerevisiae deletion strains, locus YLR357W, strain rsc2, stronger effect = lower value 0.972 | S. cerevisiae deletion strains, locus YLR370C, strain arc18, stronger effect = lower value 0.992 | S. cerevisiae deletion strains, locus YLR371W, strain rom2, stronger effect = lower value 0.999 | S. cerevisiae deletion strains, locus YLR384C, strain iki3, stronger effect = lower value 1 | S. cerevisiae deletion strains, locus YLR418C, strain cdc73, stronger effect = lower value 0.933 | S. cerevisiae deletion strains, locus YML016C, strain PPZ1, stronger effect = lower value 1.01 | S. cerevisiae deletion strains, locus YML032C, strain rad52, stronger effect = lower value 0.977 | S. cerevisiae deletion strains, locus YML120C, strain ndi1, stronger effect = lower value 1 | S. cerevisiae deletion strains, locus YML124C, strain tub3, stronger effect = lower value 0.988 | S. cerevisiae deletion strains, locus YMR058W, strain fet3, stronger effect = lower value 1.01 | S. cerevisiae deletion strains, locus YMR078C, strain ctf18, stronger effect = lower value 0.991 | S. cerevisiae deletion strains, locus YMR125W, strain sto1, stronger effect = lower value 0.994 | S. cerevisiae deletion strains, locus YMR129W, stronger effect = lower value 0.998 | S. cerevisiae deletion strains, locus YMR205C, strain PFK2, stronger effect = lower value 1.02 | S. cerevisiae deletion strains, locus YMR223W, strain ubp8, stronger effect = lower value 0.987 | S. cerevisiae deletion strains, locus YMR231W, strain pep5, stronger effect = lower value 1.01 | S. cerevisiae deletion strains, locus YMR307W, strain GAS1, stronger effect = lower value 0.988 and 0.997 | S. cerevisiae deletion strains, locus YNL067W, strain RPL9B, stronger effect = lower value 1.01 | S. cerevisiae deletion strains, locus YNL071W, strain lat1, stronger effect = lower value 1 | S. cerevisiae deletion strains, locus YNL128W, strain TEP1, stronger effect = lower value 1.01 and 0.977 | S. cerevisiae deletion strains, locus YNL153C, strain GIM3, stronger effect = lower value 1.01 | S. cerevisiae deletion strains, locus YNL175C, strain NOP13, stronger effect = lower value 0.988 | S. cerevisiae deletion strains, locus YNL183C, strain NPR1, stronger effect = lower value 0.946 | S. cerevisiae deletion strains, locus YNL197C, strain WHI3, stronger effect = lower value 0.996 | S. cerevisiae deletion strains, locus YNL209W, strain ssb2, stronger effect = lower value 1 | S. cerevisiae deletion strains, locus YNL224C, strain SQS1, stronger effect = lower value 0.993 | S. cerevisiae deletion strains, locus YNL233W, strain BNI4, stronger effect = lower value 1.02 | S. cerevisiae deletion strains, locus YNL248C, strain rpa49, stronger effect = lower value 0.992 | S. cerevisiae deletion strains, locus YNL250W, strain rad50, stronger effect = lower value 0.985 | S. cerevisiae deletion strains, locus YNL271C, strain bni1, stronger effect = lower value 0.982 | S. cerevisiae deletion strains, locus YNL298W, strain CLA4, stronger effect = lower value 0.999 | S. cerevisiae deletion strains, locus YNL307C, strain MCK1, stronger effect = lower value 0.98 | S. cerevisiae deletion strains, locus YNL322C, strain KRE1 (second series), stronger effect = lower value 1.01 | S. cerevisiae deletion strains, locus YNR049C, strain mso1, stronger effect = lower value 0.999 | S. cerevisiae deletion strains, locus YNR052C, strain pop2, stronger effect = lower value 0.986 | S. cerevisiae deletion strains, locus YOL006C, strain TOP1, stronger effect = lower value 1.02 | S. cerevisiae deletion strains, locus YOL012C, strain htz1 1.11 | S. cerevisiae deletion strains, locus YOL147C, strain pex11, stronger effect = lower value 0.988 | S. cerevisiae deletion strains, locus YOR001W, strain rrp6, stronger effect = lower value 0.965 | S. cerevisiae deletion strains, locus YOR061W, strain CKA2, stronger effect = lower value 1.01 | S. cerevisiae deletion strains, locus YOR069W, strain VPS5, stronger effect = lower value 1.01 | S. cerevisiae deletion strains, locus YOR070C, strain gyp1, stronger effect = lower value 0.999 | S. cerevisiae deletion strains, locus YOR080W, strain dia2, stronger effect = lower value 0.997 | S. cerevisiae deletion strains, locus YOR083W, strain WHI5 (second series), stronger effect = lower value 1 | S. cerevisiae deletion strains, locus YOR083W, strain WHI5, stronger effect = lower value 1.03 | S. cerevisiae deletion strains, locus YOR106W, strain vam3, stronger effect = lower value 1.02 | S. cerevisiae deletion strains, locus YOR136W, strain idh2, stronger effect = lower value 0.998 | S. cerevisiae deletion strains, locus YOR144C, strain elg1, stronger effect = lower value 1 | S. cerevisiae deletion strains, locus YOR184W, strain ser1, stronger effect = lower value 0.984 | S. cerevisiae deletion strains, locus YOR231W, strain MKK1, stronger effect = lower value 0.984 | S. cerevisiae deletion strains, locus YOR265W, strain rbl2, stronger effect = lower value 1 | S. cerevisiae deletion strains, locus YOR270C, strain vph1, stronger effect = lower value 0.998 | S. cerevisiae deletion strains, locus YOR290C, strain snf2, stronger effect = lower value 0.993 | S. cerevisiae deletion strains, locus YOR316C, strain cot1, stronger effect = lower value 1 | S. cerevisiae deletion strains, locus YPL051W, strain arl3, stronger effect = lower value 0.998 | S. cerevisiae deletion strains, locus YPL055C, strain LGE1, stronger effect = lower value 0.983 | S. cerevisiae deletion strains, locus YPL078C, strain atp4, stronger effect = lower value 0.998 | S. cerevisiae deletion strains, locus YPL106C, strain sse1, stronger effect = lower value 1 | S. cerevisiae deletion strains, locus YPL240C, strain hsp82, stronger effect = lower value 1.01 | S. cerevisiae deletion strains, locus YPL241C, strain CIN2, stronger effect = lower value 1.01 | S. cerevisiae deletion strains, locus YPL256C, strain CLN2, stronger effect = lower value 1.02 | S. cerevisiae deletion strains, locus YPR119W, strain clb2, stronger effect = lower value 0.99 | S. cerevisiae deletion strains, locus YPR141C, strain kar3, stronger effect = lower value 0.988 | S. cerevisiae deletion strains, locus YPR163C, strain tif3, stronger effect = lower value 0.974 | S. cerevisiae deletion strains, locus YPR167C, strain met16, stronger effect = lower value 0.991 | S. cerevisiae deletion strains, strain wtn01, stronger effect = lower value 0.985 | S. cerevisiae strains, strain wild type, stronger effect = lower value 1.01
